High-throughput results (PubChem)
RMI FANCM FP – inhibitors of human RMI core complex binding to FANCM MM2 | AID 1159607 | actives 0.58% (n = 70,000) | FP signal (polarization) at 33 µM | Fluorescence polarization, RMI core complex with F-MM2 peptide; hits give low values; in the data active means FP signal below about 40
* = called active by the depositor; ! = a repeat was not active. This is one part of a sample in which hits are shown more often than they occur.

SMILES	RMI FANCM FP
O=C(CNCCO)NC1C2CC3CC(C2)CC1C3 (centres undefined)	67
CC(C(=O)O)N1C(=O)/C(=C/C=C/c2ccco2)SC1=S (centres undefined)	82
c1cn2c(n1)NCC2	-22*
Cc1cc2ccccn2c1C(=S)Nc1ccccc1	68
O=[N+]([O-])c1ccc(Sc2ccc(Cl)cc2Cl)c2nonc12	33*
CCN(CC)c1ccc(C=Nc2sc3c(c2C#N)CCCC3)c(O)c1	18*
O=C(NCC1COC2(CCCCC2)O1)C(=O)Nc1ccccc1F (centres undefined)	57
Clc1ccc(CSCc2nc(-c3ccsc3)no2)cc1	66
O=C(O)Cc1csc(Nc2cccc(C(F)(F)F)c2)n1	68
COc1ccc(OC)c(S(=O)(=O)Nc2cc(Sc3ccccc3)c(O)c3ccccc23)c1	61
Cc1ccc(C(=O)NCC(c2ccsc2)N2CCCC2)cc1C (centres undefined)	87
N#Cc1c(NC(=O)c2cc(Cl)ccc2Cl)sc2c1CCN(Cc1ccccc1)C2	56
CCOC(=O)c1c(N)sc(C)c1-c1ccccc1	52
NC(=O)Cc1csc(Nc2cccc(C(F)(F)F)c2)n1	29*
O=C(NCc1ccc2[nH]c3c(c2c1)CCCC3)c1ccc(C(F)(F)F)cc1	43
O=C(COc1cccc2c1CCN(Cc1ccc(Br)cc1)C2=O)Nc1cc(C(F)(F)F)ccc1Cl	64
CSc1nccc(-c2sc(-c3ccc(Cl)cc3)nc2C)n1	32*
Cc1c(-c2cccc(NC(=O)/C=C\c3ccccc3)c2)nc2ncccn12	65
N/C(CC(=O)Nc1ccc(F)c(F)c1F)=N/O	35*
Cc1coc(C)c1C(=O)O	57
CCC(C)(C)C1CCc2oc3c(cc(NS(=O)(=O)c4cccc([N+](=O)[O-])c4)c4ccccc43)c2C1 (centres undefined)	32*!
O=C(CC1CSc2nc3c(c(=O)n21)CCCC3)N1CCc2ccccc2C1 (centres undefined)	60
CCN1CCCc2cc(CCNC(=O)C(=O)NCCN3CCOCC3)ccc21	69
CCN1CCCc2cc(CCNC(=O)C(=O)NCCOC)ccc21	13*
O=C(/C=C/c1ccc([N+](=O)[O-])cc1)Nc1cccc(NC(=O)/C=C/c2ccc([N+](=O)[O-])cc2)c1	88
SMILES	RMI FANCM FP
O=S(=O)(Cc1ccc(Cl)cc1)c1ccc(NCc2ccc3c(c2)OCO3)nn1	74
CCOc1ccc(NC(=O)CCCN2C(=O)S/C(=C\C(C)=C\c3ccccc3)C2=O)cc1	55
O=C(COc1ccc(F)cc1)NCC1CCN(Cc2ccccc2)CC1	76
O=c1cc(CN2CCOCC2)c2cc3c(cc2o1)CCC3	57
COc1ccc(CSc2ccc([N+](=O)[O-])c3nonc23)cc1	33
CCC(=O)Oc1ccc(N2C(=O)c3ccccc3C2=O)cc1	31*
Cc1c(C)c2c(c(C)c1O)CCC(C)(CN1CCN(c3cc(N4CCCC4)nc(N4CCCC4)n3)CC1)O2 (centres undefined)	55
Cc1sc(NC(=O)c2cc(-c3cccs3)nc3ccccc23)c(C#N)c1C	88
CC(C)(C)N(C(=O)c1cc2ccccc2o1)C(=O)N1CCCCC1	52
Oc1c(Cl)cc(Cl)cc1C=Nc1ccc2n[nH]nc2c1	25*
CC1=C(C(=O)Nc2cccc(C)c2C)C(c2cccc3ccccc23)NC(=S)N1 (centres undefined)	72
CSc1nccc(-c2ccc(Br)s2)n1	62
O=C(c1cccc2ccccc12)N1CCN=C1SCc1cccc(C(F)(F)F)c1	112
Cc1ccc(OCCN2CCN(c3c4c(c(C#N)c5nc6ccccc6n35)CCCC4)CC2)cc1	62
COc1ccc2nc(-n3nc(C)cc3NC(=O)c3cc4ccccc4oc3=O)sc2c1	61
CC(=O)N1CCN(c2ccnc3c2c(=O)n(CC(=O)NCCc2ccccc2)c(=O)n3C)CC1	62
COc1ccc(/C=C\C(=O)NC2CC(=O)N(c3cccc(F)c3)C2)cc1OC (centres undefined)	52
COc1ccc(C(=O)CN2CCN(CCN3C(=O)c4cccc5cccc(c45)C3=O)CC2)cc1	25*
COc1ccc(NC(=O)CSc2ccc(F)cc2)c([N+](=O)[O-])c1	9*
Cc1nc2c(SCC(=O)Nc3nccs3)nnc(-c3ccccc3)c2s1	58
Fc1ccc2ncc(-c3ccc(Br)s3)nc2c1	9*
O=C(Cc1cc(=O)[nH]c(SCc2ccccc2)n1)NCC1CCCCC1	60
CNN1C(=O)c2cccc3cccc(c23)C1=O	55
Cn1cc(C(=O)N2CCN(C(=O)c3ccco3)CC2)c2nn(-c3ccccc3)c(=O)c-2c1	57
CCOc1cccc2cc(-c3csc(NC(=O)c4ccc(C(C)=O)cc4)n3)oc12	53
SMILES	RMI FANCM FP
O=S(=O)(Nc1ccc(N2CCCCC2)cc1)c1cc(Cl)sc1Cl	57
Cc1ccc(-c2noc(-c3cccn(CC(=O)Nc4ccc(F)cc4F)c3=O)n2)cc1	95
Cc1ccc2oc3nc(N)c(C#N)cc3c(=O)c2c1	5*
COc1cc(/C=C(\C#N)c2ccc(C)cc2)cc(OC)c1OC	52
CCCS(=O)(=O)c1nc2ccccc2n1C/C=C/c1ccccc1	49
COC(=O)C1=C(C)NC(C)=C(C(=O)OCC(C)C)C1c1ccccc1[N+](=O)[O-] (centres undefined)	21*!
CCCN1CCCc2cc(CCNS(=O)(=O)c3ccc(OC)c(F)c3)ccc21	192
COc1cccc2sc(NC=C(C#N)C#N)nc12	58
CCOc1ccc(-c2[nH]ncc2Oc2cccc(OC)c2)c(O)c1	59
O=C(Nc1csc(-c2ccc(Oc3ccc(-c4nc(NC(=O)c5ccc(S(=O)(=O)N6CCOCC6)cc5)cs4)cc3)cc2)n1)c1ccc(S(=O)(=O)N2CCOCC2)cc1	9*
Cc1ccc2oc(=O)n(CC/C(N)=N\OC(=O)c3ccccc3)c2c1	58
Cc1onc(-c2ccccc2Cl)c1C(=O)Nc1ccc2c(c1)OCC(C)(C)C(=O)N2	66
CCc1nnc(C2CCN(C(=O)NCc3ccc(F)cc3)CC2)s1	63
O=C(O)c1cccc(Cl)c1C(=O)O	58
Cc1cccc(Oc2nc3ccccn3c(=O)c2/C=C(\C#N)c2nc3ccccc3s2)c1	0*
CCCCCCCCCCCCNC1=C(Cl)C(=O)c2ccccc2C1=O	74
Clc1cc(Cl)cc(C=NCc2ccccc2)c1	21*
CCn1nccc1C(=O)Nc1sc2c(c1-c1nc3ccccc3s1)CCC(C)C2 (centres undefined)	70
O=C(Nc1ccc2c(c1)N(C(=O)C1CCCO1)CC2)C1CC1 (centres undefined)	66
Cc1nc2c(=O)n(CC(=O)Nc3ccc(Cl)cc3)nc(-c3ccccc3)c2s1	92
CC(=O)OCC(=O)[C@@]1(O)CC[C@H]2[C@@H]3CCC4=CC(=O)CC[C@]4(C)[C@H]3C(=O)C[C@@]21C	58
Cc1cc(NS(=O)(=O)c2ccc(NC(=O)CCN3C(=O)c4ccccc4C3=O)cc2)nc(C)n1	60
CC(C)Oc1ccc(C(=O)Nc2nnc(-c3ccc4c(c3)OCO4)o2)cc1	62
CC1CC(C)CN(S(=O)(=O)c2cc3c4c(c2)CCC(=O)N4CCC3)C1 (centres undefined)	54
Cc1cccc(-c2nc3scc(CCN)n3n2)c1	72
O=C(C1CCCN(c2ccc(-c3ccc(Cl)cc3)nn2)C1)N1CCOCC1 (centres undefined)	62
CC(C)(C)C(=O)NC(Nc1cccc2ccccc12)C(Cl)(Cl)Cl (centres undefined)	60
O=S(=O)(O)c1nc2ccccc2o1	61
